PubChem BioAssay AID2732 (Emory University Molecular Libraries Screening Center, 2010)
The campaign covered roughly 220,000 compounds. About 8,200 (3.7%) were called active.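 The calls were made as follows: active = compounds that reduced the stress-induced luciferase reporter signal by more than about 70% of percent inhibition (limit read from the data); inactive = the rest.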 The sample as a whole holds a higher share of actives than the screen did.

Assay: inhibitors of CHOP promoter induction, primary screen, cell-based, unfolded protein response, luciferase reporter (AID 2732);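 also: 0% = tunicamycin plus vehicle and 100% = wells without tunicamycin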
Conditions: CHO-K1 CHOP-promoter luciferase, tunicamycin-induced, 15-18 h; at 10 µM; stronger effect = higher value

| Compound | inhibition |
| --- | --- |
| CC(C)c1cc(CN2CCOCC2)cc(C(C)C)c1O | -5.16% (inactive) |
| Clc1cccc(CN2COc3c(cc(Cl)c4cccnc34)C2)c1 | 108% (active) |
| Cc1noc(C)c1COc1ccc2ccc(=O)oc2c1 | 2.13% (inactive) |
| c1ccc(Nc2nc(-c3ccncc3)cs2)nc1 | 56.5% (inactive) |
| Cc1ccc(NC(=O)Nc2cc(-c3ccccc3)nn2C)cc1Cl | 7.85% (inactive) |
| Cc1ccc(S(=O)(=O)/N=C(/NC(=S)Nc2c(C)n(C)n(-c3ccccc3)c2=O)c2ccccc2)cc1 | 5.21% (inactive) |
| O=C(CN1CCN(Cc2ccccc2)CC1)NC(c1ccccc1)c1ccccc1 | -8.53% (inactive) |
| C/C(=N\NC(=S)NC(C)C)c1ccc(C(C)(C)C)cc1 | 72.1% (active) |
| CCOC(=O)c1c(NC(=O)c2ccc(Br)o2)sc2c1CCCC2 | 22.6% (inactive) |
| Cc1ccc(N=C2NC(=O)/C(=C/C=C/c3ccco3)S2)cc1C | 84.4% (active) |
| O=C(Nc1ccc2c(c1)C(=O)OC2)Nc1cccc2ccccc12 | 90.2% (active) |
| CCOCc1nnc(NC(=O)CSc2ccc(C)cc2)s1 | 12.8% (inactive) |
| CCCCNC(=O)c1c[nH]c2ccc(S(=O)(=O)Nc3ccc(OCC)cc3)cc2c1=O | 100% (active) |
| O=c1oc(-c2ccccc2NS(=O)(=O)c2ccc(Cl)cc2)nc2ccccc12 | 21% (inactive) |
| Cc1nc(C(=O)N2CCCC(C(=O)c3ccc(Cl)cc3)C2)cs1 (stereo unspecified) | -9.72% (inactive) |
| CC(C)(C)C(=O)c1cnc(Nc2ccccc2)s1 | 4% (inactive) |
| Oc1c(Br)cc(/C=N/NC(=S)NCC2CCCO2)cc1Br (stereo unspecified) | 22.4% (inactive) |
| O=c1ccnc(Nc2ccc(Cl)cc2)[nH]1 | -1.5% (inactive) |
| Cc1cccc(OCc2nnc(SCn3nnc4ccccc4c3=O)o2)c1 | 55.9% (inactive) |
| NC(=O)Cc1ccc2c(c1)[nH]c1ccccc12 | -13.9% (inactive) |
| CC(=O)c1ccc(NC(=O)C2CC(=O)Nc3nc4ccccc4n32)cc1 (stereo unspecified) | -5.45% (inactive) |
| Cc1nc(NCc2ccccc2)c(C(N)=O)c2c1COC(C)(C)C2 | -8.11% (inactive) |
| Brc1ccc(-c2nn[nH]n2)cc1 | 6.83% (inactive) |
| S=C(NCCc1ccccc1)Nc1ccccc1 | -23.1% (inactive) |

| Compound | inhibition |
| --- | --- |
| Cc1ccc(C2(C(F)(F)F)N=C3Sc4cc(C)cc(C)c4N3C(=O)N2)cc1 (stereo unspecified) | 76.7% (active) |
| O=S(=O)(Nc1n[nH]c(C(F)(F)F)n1)c1ccccc1 | 11.6% (inactive) |
| O=C(CCCN1C(=O)/C(=C\c2ccco2)SC1=S)Nc1cccc2ccccc12 | 73.2% (active) |
| O=C(/C=C/c1ccc(F)cc1)Nc1cccc(S(=O)(=O)Nc2cccc(C(F)(F)F)c2)c1 | 103% (active) |
| CCOc1ccccc1N1CN(Cc2ccccc2)CNC1=S | 3.01% (inactive) |
| CCOC(=O)c1[nH]c2c(c1C)C(=O)CC(c1ccc(N(C)C)cc1)C2 (stereo unspecified) | 9.42% (inactive) |
| CCN(CC)S(=O)(=O)c1ccc2nc(COC(=O)c3n[nH]c4ccccc34)[nH]c2c1 | 104% (active) |
| CCOC(=O)c1cn(CC)c2cc(F)c(F)cc2c1=O | -15.5% (inactive) |
| Cc1ccc(S(=O)(=O)NNC(=O)Nc2cccc3ccccc23)cc1 | 36.5% (inactive) |
| Cc1ccc(SCC(=O)Nc2ncc(C)s2)cc1 | 4.03% (inactive) |
| O=C(Nc1cc(C(F)(F)F)ccc1Cl)c1cc(C2CC2)on1 | 67% (inactive) |
| O=C(Nc1ccc(-c2csc(Nc3cccc(C(F)(F)F)c3)n2)cc1)c1cccc(C(F)(F)F)c1 | 21.4% (inactive) |
| CCn1c(SCC(=O)Nc2nc3ccc(OC)cc3s2)nnc1-c1ccoc1C | 14.3% (inactive) |
| CC(Sc1nc2ccccc2c(=O)n1Cc1ccco1)C(=O)c1ccccc1 (stereo unspecified) | 16.2% (inactive) |
| CN(CC(=O)Nc1ccc(F)cc1)CC(=O)Nc1ccc(Cl)c(S(=O)(=O)N2CCOCC2)c1 | -2.81% (inactive) |
| c1ccc(-c2noc(-c3cccs3)n2)nc1 | 22.5% (inactive) |
| COc1cc(/C=N\NC(=O)CNC(=O)c2cccc([N+](=O)[O-])c2)ccc1O | 8.27% (inactive) |
| Cc1ccc(F)cc1NC(=O)N1CCCN(c2ccc(C(F)(F)F)cn2)CC1 | 1.83% (inactive) |
| COc1cc(/C=N/Nc2nc3ccccc3s2)ccc1O | 3.98% (inactive) |
| CCc1ccc[n+](-c2nc([O-])sc2C=O)c1 | 9.23% (inactive) |
| COc1ccc(-c2nn(-c3ccccc3)cc2/C=C\C(=O)Nc2ccc(C(=O)O)cc2)cc1 | 40.4% (inactive) |
| CS(=O)(=O)c1ccc2nnn(OCC(=O)Nc3cccc(C#N)c3)c2c1 | 7.09% (inactive) |
| CCOc1ccc(-c2nc(N)ncc2-c2ccccc2OC)c(O)c1 | 16.1% (inactive) |
| CCOC(=O)c1c(NC(=S)NC(=O)c2ccco2)sc2c1CCCC2 | 85% (active) |

| Compound | inhibition |
| --- | --- |
| Cc1ccc2[nH]c(=O)c(CC=C(Cl)Cl)c(C)c2c1 | 52.8% (inactive) |
| CCOC(=O)c1ccc2c(c1)nc(SCC(=O)NC(C)C)n2CC | 76% (active) |
| CC(C)(C)C(=O)Cn1c(NCCO)nc2ccccc21 | 9.85% (inactive) |
| Cn1cccc1/C=C1\SC(=O)N(CC(=O)Nc2ccc(F)cc2)C1=O | 72% (active) |
| Cc1cc2c(cc1C)N(Cc1ccccc1)C1=NCCCN12 | 17.9% (inactive) |
| O=C(NC(=O)c1cc(OCC(F)(F)F)ccc1OCC(F)(F)F)Nc1ccccc1 | 6.78% (inactive) |
| CS(=O)(=O)n1nc(-c2ccco2)nc1N | 42.4% (inactive) |
| c1ccc(-c2nc(NCc3ccco3)c3ccccc3n2)cc1 | 8.64% (inactive) |
| CCOC(=O)c1sc(=S)n2c1[nH]c(=O)c1ccc(C(=O)OC)cc12 | 90.7% (active) |
| O=C(NC1CCN(Cc2ccccc2)CC1)c1ccccc1F | 22.9% (inactive) |
| CCc1cc(CNC(=O)CC2C(=O)NCCN2Cc2ccccc2C(F)(F)F)on1 (stereo unspecified) | 20.4% (inactive) |
| O=C(CC(c1ccccc1)c1cc(Cl)ccc1O)NCCN1CCOCC1 (stereo unspecified) | -2.25% (inactive) |
| CC(C)C(=O)Nc1ccc2oc(=O)ccc2c1 | 8.38% (inactive) |
| COc1ccc(/C=C/C(=O)Nc2c(C)nn(C)c2C)cc1COc1ccc(Br)cc1 | 105% (active) |
| COc1ccccc1NC(=O)c1cc(Cl)nc2ccccc12 | 11.8% (inactive) |
| COC(=O)c1cc(NC(=O)c2cc(C(C)(C)C)nn2Cc2cccc(C)c2)ccc1N1CCOCC1 | 42.8% (inactive) |
| O=[N+]([O-])c1cccc(Nc2c3ccccc3nc3ccccc23)c1 | 47.9% (inactive) |
| CCCSc1ncccc1C(=O)O | -2.65% (inactive) |
| CCOC(=O)C1=C(CSc2nccn2C)NC(=O)NC1c1ccc(OC)cc1 (stereo unspecified) | 34.2% (inactive) |
| Nn1c(SCc2ccccc2)nnc1C1CCCCC1 | -9.53% (inactive) |
| O=C(NCCc1ccccc1)Oc1ccc(Cl)cc1 | -12.7% (inactive) |
| O=C(Nc1ccc(Cl)cc1)/C(=C1\CCCN1)[N+](=O)[O-] | -6.93% (inactive) |
| O=C(O)Cc1csc(NC(=O)CSc2nnnn2-c2ccc(O)cc2)n1 | -5.01% (inactive) |
| CN(C)CCOc1ccc(Cl)cc1C(C)(C)C | -2.87% (inactive) |

| Compound | inhibition |
| --- | --- |
| CCCCCCCN=C(C)c1ccccc1O | -7.28% (inactive) |
| O=C(CN1CCN(Cc2ccc(F)cc2Cl)C1=O)NCc1cccs1 | 5.73% (inactive) |
| O=C(NNc1ccccc1Cl)C(O)(c1cccc(C(F)(F)F)c1)c1cccc(C(F)(F)F)c1 | 100% (active) |
| C=CCC(Nc1ccccc1)c1cccc(OC)c1OC (stereo unspecified) | 29.3% (inactive) |
| Cc1cc2ccccc2n1CCC(=O)O | 6.98% (inactive) |
| Cc1ccc(NC(=O)CC(=O)Nc2ccc(C)cc2)cc1 | 20.6% (inactive) |
| O=C(Nc1ccccc1)N1CCN(C2c3ccccc3-c3ccccc32)CC1 | 12.3% (inactive) |
| CC(C)=CCC/C(C)=C/C(=O)O | -11.9% (inactive) |
| O=C(CCn1nnc2ccccc2c1=O)N[C@@H](Cc1c[nH]c2ccccc12)C(=O)O | 5.85% (inactive) |
| Cc1cccc(NC(=O)c2nnn(-c3cccc(C(F)(F)F)c3)c2N)c1 | 70.6% (active) |
| CC1=NNC(=O)C1CCC(=O)N/N=C(\C)c1ccc(Cl)cc1 (stereo unspecified) | 5.21% (inactive) |
| CCOC(=O)c1nnn(-c2nonc2OC)c1-c1ccccc1 | 24.9% (inactive) |
| Cn1cc(Cl)c(C(=O)NNC(=S)Nc2cccc(Cl)c2)n1 | 9.14% (inactive) |
| CC(=O)C1=C(C)NC2=C(C(=O)CC(C)(C)C2)C1C (stereo unspecified) | 23.4% (inactive) |
| CC(NC(=S)NNS(=O)(=O)c1ccc(C(C)(C)C)cc1)c1ccccc1 (stereo unspecified) | 51.7% (inactive) |
| Cc1cc(C)c(C)c(S(=O)(=O)N[C@@H](C)C(=O)OC(C)C(=O)NC(N)=O)c1C (stereo partly specified) | -9.66% (inactive) |
| Clc1ccc(-c2cc(-c3ccccn3)on2)c(Cl)c1 | 63.3% (inactive) |
| O=C(Nc1nccs1)C1CCN(S(=O)(=O)c2ccc(Cl)c(C(F)(F)F)c2)CC1 | 70.1% (active) |
| CCCCNC(=O)CCn1c(=S)[nH]c2cc3c(cc2c1=O)OCO3 | 55% (inactive) |
| Cc1cc(C)cc(N(CC(=O)N2CC=C(c3ccccc3)CC2)S(=O)(=O)c2c(C)noc2C)c1 | 70% (active) |
| CCCc1c(C(=O)O)cnn1-c1ccc(Cl)cc1 | -2.68% (inactive) |
| O=C(N/N=C/c1ccco1)c1csc2c1CCCC2 | -20.7% (inactive) |
| Cc1ccc(CNC(=O)CC2Sc3ccccc3NC2=O)cc1 (stereo unspecified) | -5.1% (inactive) |
| CC(C)OP(=O)(OC(C)C)C(Nc1ccccc1)c1cccc([N+](=O)[O-])c1 (stereo unspecified) | -8.06% (inactive) |
